From PubChem
BoNT-F LC inh = BoNT F light chain protease inhibition. Multiplex microsphere protease cleavage assay, flow cytometry. inhibition, % at 10 µM. 360,000 compounds, 0.22% hits. AID 588497; in the data active = inhibition above about 35%, passing the limit was not always enough; inconclusive = no clear call, values can overlap the other calls
Autofluor counter = compound fluorescence in toxin protease inhibitor counterscreen; compound autofluorescence counterscreen, microsphere flow cytometry; hits give high values; fluorescence intensity (test concentration not listed); 360,000 compounds, 3.1% hits; AID 624483; in the data active = fluorescence intensity above about 16000; inconclusive = no clear call, values can overlap the other calls
Anthrax LF prot = inhibitors of Bacillus anthracis lethal factor protease | 360,000 compounds, 0.12% hits | multiplex microsphere protease cleavage assay, LF | inhibition, % at 10 µM | P15917 | AID 588501
BoNT-A LC inh2 = BoNT A light chain protease inhibition; multiplex microsphere protease substrate cleavage, flow cytometry; 360,000 compounds, 0.17% hits; AID 588499; inhibition, % at 10 µM
Numbers stand for hits; - = inactive; ? = inconclusive. A selection: hits, their analogues and other compounds. The true share with any hit is near 3.5%. Rule as the data show it, unless noted: active = inhibition above about 30%; inconclusive = no clear call, values can overlap the other calls; inactive = below that.

SMILES	BoNT-F LC inh	Autofluor counter	Anthrax LF prot	BoNT-A LC inh2
CCc1cc(OCCN2C(=O)NC(C)(C)C2=O)ccc1Cl	-	20493	-	-
COc1ccc([C@@H]2[C@H]3C(=O)N(c4cccc(C(F)(F)F)c4)C(=O)[C@H]3ON2C)cc1	-	21509	-	-
O=C(c1ccco1)N1CCCC(c2nc(-c3ccc(S(=O)(=O)NCc4ccccc4)cc3)no2)C1 (stereo not given)	-	22212	-	-
Cc1cc(C(=O)Nc2c(F)cc(F)cc2Br)n(-c2ccccc2)n1	-	-	-	-
CC(C)C1C(C#N)=C(N)Oc2n[nH]c(-c3cccs3)c21 (stereo not given)	-	-	-	-
COc1ccc(C(=O)CCC(=O)Nc2cc(Cl)c(O)c(Cl)c2)cc1	-	-	-	-
CCCOc1ccc(Cn2cnc3ccccc32)cc1	-	16239	-	-
CCOC(=O)c1c(C)oc2c1c(C(c1ccccc1)N1CCOCC1)c(O)c1ccccc12 (stereo not given)	-	19404	-	?
O=C(OCCN=C1NS(=O)(=O)c2ccccc21)c1ccncc1	-	-	-	-
CCOC(=O)c1c(C)c(C(=O)N(C)C2CCCCC2)c(C)n1C	-	-	-	-
Cc1cc(OCCCCN2C(=O)NC(C)(C)C2=O)cc(C)c1Cl	-	23207	-	-
CC1CCN(S(=O)(=O)c2cccc(-c3nnc(-c4cccnc4)o3)c2)CC1	-	-	-	-
N#C/C(=C/c1ccc(Sc2nc3ccccc3[nH]2)o1)c1cccc(F)c1	-	23920	-	-
CCCCN1CC(C(=O)NCc2ccc(C)cc2)CC1=O (stereo not given)	-	18906	-	-
O=C(COc1ccc(Br)cc1F)Nc1nnc(C2CC2)s1	-	-	-	-
CSc1nc2c(c(-c3ccccc3)c1C#N)CCC2	-	21295	-	?
Cc1ccc(S(=O)(=O)n2nc(-c3ccc(Cl)cc3)nc2NCc2ccco2)cc1	-	23333	-	?
N#C/C(C(=O)N1CCOCC1)=C1\Nc2ccccc2S1	-	20837	-	-
c1ccc(-n2nnnc2Sc2n[nH]c(-c3ccncc3)n2)cc1	-	24881	-	-
COc1ccc(C(=O)COC(=O)CNC(=O)c2ccccc2)cc1F	-	-	-	-
CC(=NCc1ccco1)c1c(O)n(C)c(=O)n(C)c1=O	-	21713	-	-
CCCOc1ccc(-c2nc(=S)[nH][nH]2)cc1	-	22693	-	?
COc1ccccc1OCCC(=O)OCC(=O)c1c(N)n(C)c(=O)n(C)c1=O	-	-	-	-
COC(=O)[C@H](CC(C)C)NC(=O)Nc1ccc2c(c1)OCCO2	-	22561	-	-
O=C(O)CCC(=O)N1CCc2cc(S(=O)(=O)N3CCCCC3)ccc21	-	-	-	-
SMILES	BoNT-F LC inh	Autofluor counter	Anthrax LF prot	BoNT-A LC inh2
Cc1ccc(NNC(=O)c2c(C)noc2C)cc1Cl	?	-	-	?
CC(C)N1CCCC(C)(C(=O)Nc2nc3ccccc3[nH]2)C1 (stereo not given)	-	-	-	-
COc1ccc(C2=NOC3(CC(=O)N(c4ccc5ccccc5c4)C3=O)C2)c(OC)c1 (stereo not given)	-	17080	-	?
CCOC(=O)N1CCN(Cc2ccccc2Cl)CC1	-	22232	-	-
CC(=NCCN1CCOCC1)c1c(O)n(-c2ccccc2C)c(=O)[nH]c1=O	-	23519	-	-
COc1ccc(Cn2c(C)cc3c(c2=O)C(c2cccs2)C(C#N)=C(N)O3)cc1OC (stereo not given)	-	16938	-	-
CS(=O)(=O)N(Cc1ccccc1)c1ccccc1C(=O)Nc1ccccc1C(=O)NCc1ccco1	-	23578	-	-
CCOC(=O)c1c(-c2cccs2)csc1NC(=O)CC(C)C	-	-	-	-
COc1ccc(C(=O)ON=C2CCN(c3ccc([N+](=O)[O-])cc3)CC2)cc1	-	-	-	-
CC(C)(C)c1ccc(S(=O)(=O)NCc2ccc(C(=O)NCC3CCCO3)cc2)cc1 (stereo not given)	-	-	-	-
NC1=NC2(CCCCC2)N(c2cccc(Cl)c2)C(N)=N1	-	16971	-	-
N#CCCN1CCN(C(=S)c2ccc(-c3ccc(Cl)cc3)o2)CC1	-	20131	-	?
CC(C)CCNC(=O)C(=O)NC1CCCC1	-	-	-	-
COc1ccc(CCn2c(=S)[nH]c3ccc(N4CCOCC4)cc3c2=O)cc1OC	-	-	-	-
Cc1ccccc1C(C)NC(=O)COC(=O)Cn1cc(C(F)(F)F)ccc1=O (stereo not given)	-	-	-	-
CCn1nnnc1-c1ccc(OC)c(S(=O)(=O)NCCc2ccccc2)c1	-	19509	-	?
